Screens (PubChem)
This is a sample that favours compounds with a hit; in the whole collection about 7.9% have one here.
Shh pathway inh: Hedgehog pathway signaling inhibitors, primary screen, luminescence, Shh-LIGHT2 cells, Gli-luciferase. Shh-LIGHT2 Gli-luciferase reporter, 30 h. inhibition, % (no concentration beside the values). 22,000 tested, 2.1% active. AID 2313, 2010;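 active = mean inhibition across valid replicates above about 65%, limit read from the data; inconclusive = mean under the limit, yet half or more replicates past it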;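 also: pathway switched on by Shh-conditioned medium diluted 1 in 25 in low serum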
MITF inhib: inhibitors of MITF, primary screen, MITF inhibitor project, cell-based, luminescence; TRPM1 promoter luciferase, 24 h; inhibition, % (no concentration beside the values); 37,000 tested, 0.28% active; AID 2240, 2010; in the data active = inhibition above about 85%; inconclusive = no clear call, values can overlap the other calls; inactive = below about 68%;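 also: human melanocyte line stably carrying TRPM1 promoter luciferase reporter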
NOMO-1 viab: NOMO-1 AML cell viability reduction, primary screen, STK33 inhibitor project, CellTiter-Glo luminescence; AID 2330, 2010; 37,000 tested, 7.5% active; inhibition, % (concentration not given with the values); NOMO-1 AML viability, 72 h; in the data active = inhibition above about 80%; inconclusive = no clear call, values can overlap the other calls
Each line names hits and unclear results; the compound was inactive in the other large screens; ! = a repeat was not active.

C[C@@H]1CN([C@@H](C)CO)C(=O)Cc2cc(NC(=O)Nc3ccc4c(c3)OCO4)ccc2O[C@@H]1CN(C)S(=O)(=O)c1ccc(F)cc1	none
O=C(c1ccccc1Cl)n1nc(-c2ccccc2)nc1NCc1ccco1	none (no result: Shh pathway inh)
CNc1cc(NC)c2ncnc3c2c1C(=O)c1ccccc1-3	none (no result: Shh pathway inh)
C[C@@H]1CN([C@H](C)CO)C(=O)c2cccc(NC(=O)CCCCCC(=O)Nc3ccccc3N)c2O[C@@H]1CN(C)CC1CCCCC1	NOMO-1 viab 118.6 (no result: Shh pathway inh)
CC(C)NC(=O)Nc1ccc2c(c1)C(=O)N([C@@H](C)CO)C[C@@H](C)[C@H](CN(C)S(=O)(=O)c1cn(C)cn1)O2	none
O=C1S/C(=C\c2ccc(N3CCOCC3)o2)C(=O)N1c1ccccc1	NOMO-1 viab 132 (no result: Shh pathway inh)
Cc1ccc(S(=O)(=O)Nc2ccc3c(c2)CC(=O)N([C@@H](C)CO)C[C@@H](C)[C@@H](CN(C)Cc2ccc(Oc4ccccc4)cc2)O3)cc1	NOMO-1 viab 115
C[C@@H]1CN([C@H](C)CO)C(=O)c2cc(NS(=O)(=O)c3ccc(Cl)cc3)ccc2O[C@H]1CN(C)C(=O)Nc1cccc2ccccc12	none
CNC[C@@H]1Oc2ccc(NC(=O)C3CCCCC3)cc2C(=O)N([C@@H](C)CO)C[C@@H]1C	none (no result: Shh pathway inh)
COc1ccc(NC(=O)N(C)C[C@@H]2Oc3c(NC(=O)Nc4ccc(C(F)(F)F)cc4)cccc3C(=O)N([C@@H](C)CO)C[C@H]2C)cc1	NOMO-1 viab 93
Cc1noc(C)c1NC(=O)Nc1cccc2c1O[C@@H](CN(C)Cc1ccc(C(=O)O)cc1)[C@H](C)CN([C@H](C)CO)C2=O	none
C=C1C(=O)O[C@H]2[C@H]1[C@@H](OC(=O)C(C)(O)CCl)C(OC(C)=O)/C(C(=O)OC)=C\CC[C@@]1(C)O[C@H]21 (stereo not given in full)	NOMO-1 viab 109.1
C[C@@H]1CN([C@H](C)CO)C(=O)Cc2cc(NS(=O)(=O)c3cccs3)ccc2O[C@@H]1CN(C)Cc1ccc(-c2ccccc2)cc1	none
C[C@H]1CN([C@@H](C)CO)C(=O)Cc2cc(NS(C)(=O)=O)ccc2O[C@@H]1CN(C)Cc1ccc(Cl)c(Cl)c1	NOMO-1 viab 98
CSc1ccc2c(c1)C(N1CCN(C)CC1)Cc1ccccc1S2 (stereo not given)	Shh pathway inh 70.3, NOMO-1 viab 142.8!
COc1ccc(-n2c(=S)[nH]c3cc(C(=O)N4CCN(c5ccccc5)CC4)ccc3c2=O)cc1	none
COc1ccc(F)cc1S(=O)(=O)n1cnc2cc(C)c(C)cc21	none (no result: Shh pathway inh)
COC(=O)COc1cccc(NC(=O)c2ccccc2F)c1	NOMO-1 viab 122 (no result: Shh pathway inh)
Nc1nc(SCC(=O)Nc2ccccc2C(F)(F)F)n[nH]1	none (no result: Shh pathway inh)
C[C@H]1CN([C@@H](C)CO)C(=O)Cc2cc(NC(=O)C3CC3)ccc2O[C@@H]1CN(C)S(=O)(=O)c1ccccc1	none
Cc1cc(C(=O)Nc2cccc3c2O[C@@H](CN(C)Cc2ccc(Oc4ccccc4)cc2)[C@@H](C)CN([C@@H](C)CO)C3=O)n(C)n1	none
CC(C)NC(=O)N(C)C[C@H]1Oc2c(NC(=O)Nc3ccc(C(F)(F)F)cc3)cccc2C(=O)N([C@@H](C)CO)C[C@H]1C	NOMO-1 viab 121
C[C@@H]1CN([C@@H](C)CO)C(=O)Cc2cc(NC(=O)CCCCCC(=O)Nc3ccccc3N)ccc2O[C@@H]1CN(C)Cc1ccc(Oc2ccccc2)cc1	NOMO-1 viab 140 (no result: Shh pathway inh)
Cc1ccc(N(CC(=O)Nc2ccccc2-c2ccccc2)S(C)(=O)=O)cc1C	none (no result: Shh pathway inh)
COc1ccc(NC(=O)N(C)C[C@H]2Oc3ccc(NS(C)(=O)=O)cc3CC(=O)N([C@@H](C)CO)C[C@@H]2C)cc1	none (no result: Shh pathway inh)
C[C@H](CO)N1C[C@H](C)[C@H](CN(C)C(=O)Nc2ccccc2)Oc2ccc(NC(=O)Nc3ccc(C(F)(F)F)cc3)cc2CC1=O	NOMO-1 viab 92
C[C@H]1CN([C@@H](C)CO)C(=O)Cc2cc(NC(=O)Nc3ccc4c(c3)OCO4)ccc2O[C@H]1CN(C)Cc1ccc(Cl)c(Cl)c1	NOMO-1 viab 113 (no result: Shh pathway inh)
CC(C)NC(=O)Nc1ccc2c(c1)CC(=O)N([C@H](C)CO)C[C@H](C)[C@H](CN(C)C(=O)Nc1ccc(F)cc1)O2	Shh pathway inh 77
C[C@@H]1CN([C@H](C)CO)C(=O)c2cc(NS(=O)(=O)c3ccc(F)cc3)ccc2O[C@@H]1CN(C)Cc1ccc(-c2ccccc2)cc1	NOMO-1 viab 118 (no result: Shh pathway inh)
C[C@@H]1O[C@@H](OC[C@H]2O[C@@H](c3c(O)cc4oc(-c5ccc(O)c(O)c5)cc(=O)c4c3O)[C@H](O)[C@@H](O)[C@@H]2O)[C@H](O)[C@H](O)[C@H]1O	none (no result: MITF inhib, NOMO-1 viab)
COc1ccc(CN(C)C[C@@H]2Oc3c(NC(=O)Nc4ccc(F)cc4)cccc3C(=O)N([C@H](C)CO)C[C@H]2C)cc1	NOMO-1 viab 94
COc1ccc(OC)c(NC(=O)c2ccc(CSc3ncnc4nc[nH]c34)cc2)c1	Shh pathway inh 68
C[C@H](CO)N1C[C@H](C)[C@@H](CN(C)Cc2ccc3c(c2)OCO3)Oc2c(NC(=O)Nc3ccc4c(c3)OCO4)cccc2C1=O	none
COC(=O)CSc1ncnc2c1sc1nc3c(cc12)COC(C)(C)C3	none (no result: Shh pathway inh)
O=C(NCc1cccnc1)c1cnn2c(C(F)(F)F)cc(-c3ccccc3)nc12	none (no result: Shh pathway inh)
COC(=O)c1ccccc1NC(=O)Cn1nc([N+](=O)[O-])c(Br)c1C	none (no result: Shh pathway inh)
O=C(Nc1cc(-c2ccc(Cl)cc2)[nH]n1)C1Cc2ccccc2C1	none
Cc1cc(C(=O)Nc2cccc3c2O[C@H](CN(C)Cc2ccc(Oc4ccccc4)cc2)[C@H](C)CN([C@@H](C)CO)C3=O)n(C)n1	none
C[C@@H]1CN([C@@H](C)CO)C(=O)c2cccc(NC(=O)C3CC3)c2O[C@H]1CN(C)Cc1ccc(C(=O)Nc2ccccc2N)cc1	none (no result: Shh pathway inh)
COc1ccc(N(CN2C(=O)c3ccccc3C2=O)C(=O)c2ccccc2)cc1	none (no result: Shh pathway inh)
C[C@@H]1CN([C@H](C)CO)C(=O)c2cccc(NC(=O)Nc3ccc(F)cc3)c2O[C@H]1CN(C)S(=O)(=O)c1ccc(Cl)cc1	none
COc1ccc(OC)c(NC(=O)CSc2nc(-c3ccccc3)nc3c2COC(C)(C)C3)c1	none (no result: Shh pathway inh)
C[C@@H]1CN([C@H](C)CO)C(=O)c2cc(NC(=O)Cn3cnnn3)ccc2O[C@H]1CN(C)Cc1ccc(C(=O)Nc2ccccc2N)cc1	none (no result: Shh pathway inh)
CCOc1ccc(NC(=O)CSc2n[nH]c(-c3ccc(Cl)cc3)n2)cc1	none (no result: Shh pathway inh)
OC(CN1CCNCC1)Cn1c2ccc(Br)cc2c2cc(Br)ccc21 (stereo not given)	Shh pathway inh 78.1!, NOMO-1 viab 121.3
Cc1sc(NC(=O)CCn2cnc3ccccc3c2=O)c(C#N)c1C	none (no result: Shh pathway inh)
